Results taken from PubChem BioAssay (NCI).
This is part of a sample that, as a whole, favours compounds with a hit. Of some 83,000 tested, about 20% had one in any assay.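 Single-concentration screen, 48 h exposure, 96-well plates. Endpoint: percent growth. Below 10 = active.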 Values without a mark were called inactive. Active and inactive are the calls of the source.

What was measured:
Experiment in all cases: NCI-60 one-dose screen, 48 h (100 = growth as untreated, 0 = no growth, -100 = all killed)
Conditions in all cases: 10 µM unless noted
[1] = tested on: NCI-H23 lung
[2] = tested on: NCI-H226 lung
[3] = tested on: NCI-H322M lung
[4] = tested on: HOP-62 NSCLC
[5] = tested on: NCI-H460 lung
[6] = tested on: HOP-92 NSCLC
[7] = tested on: NCI-H522 lung
[8] = tested on: A549/ATCC NSCLC
[9] = tested on: 786-0 renal
[10] = tested on: COLO 205 colon
[11] = tested on: DU-145 prostate
[12] = tested on: K-562 leukemia
[13] = tested on: MALME-3M melanoma
[14] = tested on: MDA-MB-231 breast
[15] = tested on: RXF 393 renal
[16] = tested on: SF-268 CNS
[17] = tested on: SF-295 CNS
[18] = tested on: SF-539 CNS
[19] = tested on: UACC-257 melanoma
[20] = tested on: M14 melanoma

Row | SMILES | growth [1] | growth [2] | growth [3] | growth [4] | growth [5] | growth [6] | growth [7] | growth [8] | growth [9] | growth [10] | growth [11] | growth [12] | growth [13] | growth [14] | growth [15] | growth [16] | growth [17] | growth [18] | growth [19] | growth [20]
1 | C[C@@H]1CN(c2cnc(C(=O)Nc3cc(F)cc4cccnc34)cn2)C[C@H](C)N1 | 63% | 44.8% | 93.1% | 83.8% | 88.9% | 46% | 51.7% | 94.6% | 60.6% | 13% | 84.1% | 28.5% | 65.2% | 37.7% | 39.8% | 88.1% | 101% | 94.7% | 41.4% | 73.9%
2 | O=C(O)c1cn(C2CC2)c2cc(N3CCN(C(=O)N4CCOCC4)CC3)c(F)cc2c1=O | 99.5% | 99.3% | 104% | 106% | 115% | 95.5% | 89.9% | 108% | 99.8% | 110% | 115% | 114% | 88.6% | 104% | 94.6% | 97.9% | 106% | 102% | 98% | 102%
3 | CC1(C)CC[C@]23CC[C@]4(C)[C@H](CC[C@@H]5[C@@]6(C)CCNCC(C)(C)[C@@H]6CC[C@]54C)[C@H]2[C@H]1OC3 | 95.6% | 96.7% | 99.8% | 97% | 23.7% | 98.9% | 90.1% | 79.3% | 101% | -21% (active) | 98.5% | 16.9% | 104% | 96.6% | 101% | 111% | 108% | 99.5% | 92.5% | 92.8%
4 | COc1cc2c(cc1-c1c(C)noc1C)ncc1nc(CN3CCOCC3)n([C@H](C)COC(F)F)c12 | 45.4% | 58% | 38.5% | 16.6% | 51.9% | 5.85% (active) | -0.0255% (active) | 37.6% | 45.5% | 14.7% | 62.2% | 28% | 37.8% | 29.5% | 35.1% | 55.2% | 40.3% | 35.1% | 26.3% | 40.1%
5 | COc1cc(C[C@H]2COc3cc(O)cc(O)c3C2=O)ccc1O | 49.8% | 101% | 69.7% | 35.4% | 18.6% | 30.9% | 17.2% | 46% | 25.6% | 106% | 43.1% | 9.86% (active) | 62% | 55.3% | 34.7% | 47.2% | 54.5% | 3.27% (active) | 35.8% | 9.16% (active)
6 | O=c1oc2ccccc2cc1-c1nn(-c2ccccc2)cc1-c1nn[nH]n1 | 101% | 92.8% | 100% | 90.8% | 105% | 92.2% | 94.6% | 97.7% | 104% | 108% | 113% | 103% | 90% | 94.7% | 99.4% | 103% | 99.7% | 97.4% | 100% | 98.2%
7 | COc1ccc(-c2nc3c(c(-c4ccc(Cl)cc4)nn3-c3ccccc3)c(-c3ccccc3)c2C#N)cc1 | 103% | 97.4% | 102% | 111% | 104% | 120% | 96.3% | 95.9% | 108% | 118% | 104% | 100% | 103% | 111% | 134% | 106% | 102% | 103% | 95.9% | 92.3%
8 | CS(=O)(=O)c1ccc(-c2nc3ccccc3n2CC(=O)N/N=C/c2ccccc2)cc1 | 94.2% | 98.8% | 95.5% | 89% | 107% | 96.3% | 79.1% | 97.2% | 97.1% | 104% | 111% | 92.3% | 82.4% | 97.6% | 116% | 97.5% | 94.2% | 97.5% | 98.8% | 90.4%
9 | CCC(C)(C)c1ccc(Nc2ccc(Nc3ccc(C(C)(C)CC)cc3)cc2)cc1 | 83.1% | 93% | 105% | 89.3% | 99.1% | 51.1% | 79.9% | 90.4% | 84.4% | 84.7% | 93.8% | 80.4% | 97.4% | 93.5% | 83.4% | 98.6% | 102% | 102% | 80.3% | 92.5%
10 | COc1ccc(/C=N/NC(=O)Cn2c(-c3ccc(S(C)(=O)=O)cc3)nc3ccccc32)cc1 | 95.5% | 99.6% | 91.3% | 107% | 102% | 94.1% | 92.9% | 113% | 99.3% | 111% | 111% | 98.9% | 89% | 95.8% | 104% | 102% | 93.1% | 96.4% | 112% | 92.1%
11 | O=C1OCC2=C1C(c1ccccc1)c1cc3c(cc1N2CCO)OCCO3 (stereo not given) | 30.9% | 15.8% | 48.7% | 27.3% | 5.36% (active) | 44.5% | -47.4% (active) | 23.6% | 20.8% | -47.6% (active) | -9.9% (active) | 10.5% | 67.1% | 14.2% | 10.8% | 32.1% | 0.89% (active) | -22.7% (active) | 47.3% | -21.8% (active)
12 | O=S(=O)(Nc1ccc2ccccc2c1)c1ccc(-c2cnc(C3CC3)o2)cc1 | 41.1% | 62.1% | 48.7% | 31.6% | 15.2% | 54.2% | -0.255% (active) | 37.6% | 42.7% | 1.46% (active) | 18% | 10.4% | 50.3% | 52.4% | 2.78% (active) | 53.5% | 34.2% | 6.39% (active) | 44.5% | 19.4%
13 | C=C1C(=O)O[C@H]2[C@H]1CC/C(COC(=O)C(=O)c1c[nH]c3ccc(Cl)cc13)=C\CC[C@@]1(C)O[C@@H]21 | -55.7% (active) | -73% (active) | -76.2% (active) | -53.1% (active) | -72.9% (active) | -92.8% (active) | -48.4% (active) | -82.2% (active) | -99.1% (active) | -51.9% (active) | -96.2% (active) | 2.92% (active) | -75.7% (active) | -74.8% (active) | -92.9% (active) | -81.3% (active) | -10.6% (active) | -78.5% (active) | -75.9% (active) | -83.1% (active)
14 | CNC(=O)c1cc(Oc2ccc3c(c2)sc2nc(-c4ccc(NC(=O)[C@@H](NC(=O)OC)C(C)C)cc4)cn23)ccn1 | 77.6% | 56.9% | 107% | 82.5% | 87.6% | 61.7% | 43.6% | 80.8% | 87.4% | 63.9% | 84.8% | 47.3% | 49.4% | 71.9% | 85.3% | 82.5% | 68.7% | 88.2% | 59.5% | 64.1%
15 | CCN(CC)c1ccc(-c2cc(-c3cc(OC)c(OC)c(OC)c3)nc(N3CCC(O)CC3)c2C#N)cc1 | 0.411% (active) | -36.2% (active) | 18.1% | 17.9% | -32.8% (active) | -17.6% (active) | -52.3% (active) | 0.627% (active) | -22% (active) | -60.9% (active) | 1.59% (active) | 2.04% (active) | -49.2% (active) | -58.7% (active) | -13.3% (active) | 0.835% (active) | -62.2% (active) | -44.3% (active) | -47.5% (active) | -56.4% (active)
